Measured values as given in PubChem BioAssay.
The source made the active and inactive calls.

Key:
[1] = binders of probe aFSTL3 on microarray, primary screen, stem cell growth factor project, biochemical, small-molecule microarray, fluorescence 635/667 (AID 1064); settings: higher = more signal;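 also: measures binding of the biotinylated anti-FSTL3 antibody to printed compounds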
[2] = binders from COS7 lysate, DM2A8 probe, primary screen, torsin A project, cell lysate, small-molecule microarray, fluorescence 635/667 (AID 1065); settings: higher = more signal, COS7 lysate expressing mutant human TOR1A
[3] = binders of probe aFGF2 on microarray, primary screen, stem cell growth factor project, biochemical, small-molecule microarray, fluorescence 635/667 (AID 1067); settings: higher = more signal;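 also: measures binding of biotinylated aFGF2 protein to printed compounds on slides; z-score merges feature fluorescence and signal-to-noise across triplicate slides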
[4] = binders of probe aFGF10 on microarray, primary screen, stem cell growth factor project, biochemical, small-molecule microarray, fluorescence 635/667 (AID 1071); settings: higher = more signal;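 also: score merges 667 nm spot intensity and signal to noise from triplicate slides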
[5] = target: Neurogenic locus notch homolog protein 2 (Homo sapiens) (UniProt Q04721); test: Notch2 binders on small-molecule microarrays, primary screen, biochemical, small-molecule microarray, 635 nm fluorescence, stem cell growth factors (AID 1073); settings: Notch2 binding, higher = more signal
[6] = target: Pro-neuregulin-1, membrane-bound isoform (Homo sapiens) (UniProt Q02297); test: NRG1 binders on small-molecule microarrays, primary screen, psychiatric disease protein project, biochemical, small-molecule microarray, fluorescence 635/667 (AID 1075); settings: NRG1 binding, 635 nm fluorescence, higher = more signal;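 also: score combines 667 nm spot fluorescence with signal to noise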
[7] = system: Neuregulin-1 EGF-like domain; test: binders of neuregulin-1 EGF-like domain, primary screen, biochemical, small-molecule microarray, 635 nm fluorescence (AID 1081); settings: small-molecule microarray binding, higher = more signal;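 also: binding of the protein to compounds printed on small-molecule microarray slides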
[8] = FRG1 promoter luciferase signal modulators, primary screen, FRG1 inhibition for FSHD, cell-based, C2C12 myotubes, firefly/Renilla luciferase, luminescence (AID 1084); settings: higher = more signal, called active from +8 up or from −8 down
[9] = binders of probe aFST on microarray, primary screen, stem cell growth factor project, biochemical, small-molecule microarray, fluorescence 635/667 (AID 1086); settings: higher = more signal;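 also: score merges 667 nm fluorescence with signal-to-noise of each printed compound spot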
[10] = binders of probe aHhip on microarray, primary screen, stem cell growth factor project, biochemical, small-molecule microarray, fluorescence 635/667 (AID 1087); settings: higher = more signal;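 also: score merges spot fluorescence at 667nm with spot signal to noise ratio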
[11] = system: PRMT1 (protein arginine N-methyltransferase 1); test: PRMT1 binders on small-molecule microarrays, primary screen, biochemical, small-molecule microarray, 635 nm fluorescence (AID 1088); settings: small-molecule microarray binding, higher = more signal;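 also: binding of Prmt1 protein to compounds spotted on small-molecule microarray slides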
[12] = yeast growth modulation, basal conditions, primary screen, YJM789 clinical isolate, OD600, 24 h (AID 1089);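 also: growth of clinical yeast isolate S. cerevisiae YJM 789 seeded 1000 cells per well; test concentration not given here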; settings: S. cerevisiae YJM789 growth, higher = more signal, called active from +8 up or from −8 down
[13] = fission yeast growth modulation, primary screen, strain 972, OD600, 24 h, no modulator (AID 1090);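 also: basal condition with compound alone and no growth modifier present; test concentration not given here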; settings: S. pombe 972 growth, higher = more signal, called active from +8 up or from −8 down
[14] = S. cerevisiae growth modulation with rapamycin, primary screen, strain BY4716, OD600, 96 h (AID 1091); settings: higher = more signal, called active from +8 up or from −8 down; also: test concentration not given here
[15] = target: Torsin-1A-interacting protein 2 (Homo sapiens) (UniProt Q8NFQ8); test: LULL1 binders on small-molecule microarray, primary screen, cell lysate, human LULL1 lysate, 635/667 nm fluorescence (AID 1092); settings: hLULL1 lysate binding, 635 nm fluorescence, higher = more signal;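 also: probe is lysate of COS7 cells overexpressing human LULL1; score merges per-feature 667 nm fluorescence with signal-to-noise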
[16] = E. coli growth modulation, two-sided OD650, primary screen, E. coli filamentation project, strain DRC41, 24 h (AID 1093); settings: OD650, 24 h, higher = more signal, called active from +8 up or from −8 down;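 also: MC1000 strain lacking acrAB efflux and sulA so SOS filamentation is blocked; test concentration not given here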
[17] = small-molecule microarray binders of probe aLefty2, primary screen, biochemical, biotinylated probe, 635/667 nm fluorescence (AID 1094); settings: higher = more signal;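 also: score merges spot fluorescence near 667 nm with spot signal-to-noise ratio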
[18] = system: Noggin (protein binding on small-molecule microarray); test: Noggin binders on small-molecule microarray, primary screen, biochemical, 635/667 nm fluorescence (AID 1095); settings: 635 nm fluorescence, higher = more signal;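 also: score merges 667 nm feature fluorescence with signal to noise over triplicate slides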
[19] = target: Neurogenic locus notch homolog protein 3 (Homo sapiens) (UniProt Q9UM47); test: NOTCH3 binders on small-molecule microarray, primary screen, biochemical, 635/667 nm fluorescence (AID 1096); settings: NOTCH3 binding, 635 nm fluorescence, higher = more signal
[20] = small-molecule microarray binders of probe aEGFR, primary screen, biochemical, biotinylated probe, 635/667 nm fluorescence (AID 1097); settings: higher = more signal;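 also: probe is a biotinylated anti-EGFR antibody binding compounds printed on slides; score combines fluorescence near 667 nm and signal to noise of each spot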

Sequence of Torsin-1A-interacting protein 2 (Homo sapiens) (Q8NFQ8 whole entry, looked up): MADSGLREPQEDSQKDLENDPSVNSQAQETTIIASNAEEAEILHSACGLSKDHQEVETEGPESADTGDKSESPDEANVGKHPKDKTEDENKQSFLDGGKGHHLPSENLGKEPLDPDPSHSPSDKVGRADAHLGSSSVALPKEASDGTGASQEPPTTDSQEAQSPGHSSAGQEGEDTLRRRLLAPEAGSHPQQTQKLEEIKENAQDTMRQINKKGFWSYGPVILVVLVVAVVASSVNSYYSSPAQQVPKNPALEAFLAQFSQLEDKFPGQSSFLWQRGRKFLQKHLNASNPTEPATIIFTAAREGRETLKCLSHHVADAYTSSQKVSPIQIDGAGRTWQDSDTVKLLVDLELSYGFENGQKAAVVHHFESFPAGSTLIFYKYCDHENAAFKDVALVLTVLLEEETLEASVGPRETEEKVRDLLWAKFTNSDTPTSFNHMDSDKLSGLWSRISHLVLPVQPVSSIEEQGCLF
Sequence of Pro-neuregulin-1, membrane-bound isoform (Homo sapiens) (Q02297 whole entry, looked up, the tested form may be a part, canonical isoform): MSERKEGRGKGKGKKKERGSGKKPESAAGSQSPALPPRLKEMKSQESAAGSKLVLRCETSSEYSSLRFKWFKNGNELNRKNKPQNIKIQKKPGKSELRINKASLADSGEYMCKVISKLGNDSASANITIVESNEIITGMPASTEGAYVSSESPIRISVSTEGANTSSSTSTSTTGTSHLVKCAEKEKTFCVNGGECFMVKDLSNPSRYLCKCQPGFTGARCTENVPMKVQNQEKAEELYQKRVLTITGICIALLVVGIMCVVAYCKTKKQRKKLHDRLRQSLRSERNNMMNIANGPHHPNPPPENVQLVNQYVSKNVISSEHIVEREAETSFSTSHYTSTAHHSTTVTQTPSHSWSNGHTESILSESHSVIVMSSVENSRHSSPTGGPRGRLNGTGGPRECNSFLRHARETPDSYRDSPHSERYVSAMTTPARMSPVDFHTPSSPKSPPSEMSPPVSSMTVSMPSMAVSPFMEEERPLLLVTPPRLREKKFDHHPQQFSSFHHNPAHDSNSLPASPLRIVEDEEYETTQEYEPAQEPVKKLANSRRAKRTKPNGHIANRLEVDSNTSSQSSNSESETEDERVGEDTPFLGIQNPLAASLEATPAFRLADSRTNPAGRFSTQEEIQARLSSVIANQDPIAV
Sequence of Neurogenic locus notch homolog protein 2 (Homo sapiens) (Q04721 whole entry, looked up, canonical isoform): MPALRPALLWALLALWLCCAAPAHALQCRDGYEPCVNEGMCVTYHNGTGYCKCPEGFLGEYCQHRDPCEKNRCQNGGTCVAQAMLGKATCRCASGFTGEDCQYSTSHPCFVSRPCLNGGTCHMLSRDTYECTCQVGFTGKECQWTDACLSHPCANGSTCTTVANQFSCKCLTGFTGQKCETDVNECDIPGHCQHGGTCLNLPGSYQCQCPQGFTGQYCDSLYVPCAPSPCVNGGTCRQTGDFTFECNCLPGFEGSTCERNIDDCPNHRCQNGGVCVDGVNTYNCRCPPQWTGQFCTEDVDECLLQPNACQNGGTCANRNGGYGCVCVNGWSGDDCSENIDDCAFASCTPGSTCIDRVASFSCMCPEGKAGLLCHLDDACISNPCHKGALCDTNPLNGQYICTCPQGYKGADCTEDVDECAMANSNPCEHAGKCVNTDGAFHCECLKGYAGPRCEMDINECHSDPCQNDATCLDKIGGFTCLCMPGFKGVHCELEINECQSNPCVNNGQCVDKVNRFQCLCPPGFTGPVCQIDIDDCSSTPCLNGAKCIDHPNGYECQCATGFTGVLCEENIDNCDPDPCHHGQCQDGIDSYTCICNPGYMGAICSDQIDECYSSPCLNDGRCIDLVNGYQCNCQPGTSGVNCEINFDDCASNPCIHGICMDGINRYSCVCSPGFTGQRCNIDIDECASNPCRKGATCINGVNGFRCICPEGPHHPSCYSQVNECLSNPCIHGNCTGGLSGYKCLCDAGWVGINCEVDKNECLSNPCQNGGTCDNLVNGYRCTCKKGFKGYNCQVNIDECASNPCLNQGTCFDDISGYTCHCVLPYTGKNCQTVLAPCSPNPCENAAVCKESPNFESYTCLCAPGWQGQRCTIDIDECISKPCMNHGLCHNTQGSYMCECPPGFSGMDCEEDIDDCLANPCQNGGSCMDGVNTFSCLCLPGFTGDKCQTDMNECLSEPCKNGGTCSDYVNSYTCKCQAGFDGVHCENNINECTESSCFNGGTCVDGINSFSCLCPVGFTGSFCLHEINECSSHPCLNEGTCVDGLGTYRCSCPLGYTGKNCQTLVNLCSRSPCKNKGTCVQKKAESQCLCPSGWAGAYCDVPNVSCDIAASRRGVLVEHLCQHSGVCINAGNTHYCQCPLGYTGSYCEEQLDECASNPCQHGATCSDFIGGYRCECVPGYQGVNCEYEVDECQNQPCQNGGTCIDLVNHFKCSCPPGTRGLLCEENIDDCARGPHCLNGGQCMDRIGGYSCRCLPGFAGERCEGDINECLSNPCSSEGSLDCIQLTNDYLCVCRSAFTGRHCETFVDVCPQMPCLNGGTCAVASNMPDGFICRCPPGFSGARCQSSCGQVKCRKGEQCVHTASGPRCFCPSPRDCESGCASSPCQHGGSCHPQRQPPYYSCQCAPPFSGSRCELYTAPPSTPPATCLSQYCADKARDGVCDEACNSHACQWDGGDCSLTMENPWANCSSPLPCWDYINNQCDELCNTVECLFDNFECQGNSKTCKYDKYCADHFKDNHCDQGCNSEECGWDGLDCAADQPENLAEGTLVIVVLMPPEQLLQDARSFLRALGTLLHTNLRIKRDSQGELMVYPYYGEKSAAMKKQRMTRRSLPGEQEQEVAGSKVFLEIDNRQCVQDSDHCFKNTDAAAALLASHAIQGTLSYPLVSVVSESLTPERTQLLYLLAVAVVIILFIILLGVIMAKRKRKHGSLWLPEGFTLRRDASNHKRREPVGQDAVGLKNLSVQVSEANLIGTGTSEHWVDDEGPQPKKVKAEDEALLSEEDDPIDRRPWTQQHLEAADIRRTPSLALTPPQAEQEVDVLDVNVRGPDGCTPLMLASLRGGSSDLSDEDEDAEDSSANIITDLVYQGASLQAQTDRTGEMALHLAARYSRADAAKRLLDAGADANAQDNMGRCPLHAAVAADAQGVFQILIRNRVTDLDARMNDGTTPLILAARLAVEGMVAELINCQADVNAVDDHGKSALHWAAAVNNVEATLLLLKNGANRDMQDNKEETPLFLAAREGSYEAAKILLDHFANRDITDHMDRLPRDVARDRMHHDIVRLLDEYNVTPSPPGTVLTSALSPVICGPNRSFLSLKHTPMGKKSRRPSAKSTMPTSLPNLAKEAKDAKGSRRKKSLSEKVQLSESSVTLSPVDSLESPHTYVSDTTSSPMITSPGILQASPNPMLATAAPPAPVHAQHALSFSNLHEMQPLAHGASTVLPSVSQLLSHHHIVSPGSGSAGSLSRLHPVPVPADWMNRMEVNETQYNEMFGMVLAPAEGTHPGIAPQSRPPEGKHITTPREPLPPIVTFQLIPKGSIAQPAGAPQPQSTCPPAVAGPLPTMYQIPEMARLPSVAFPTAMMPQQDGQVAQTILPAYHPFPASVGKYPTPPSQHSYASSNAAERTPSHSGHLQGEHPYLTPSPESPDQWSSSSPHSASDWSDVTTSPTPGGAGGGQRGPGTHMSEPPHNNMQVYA

In the case of `COc1ccc([Si](C)(C)[C@H]2[C@H](CC(=O)N3CCC[C@H]3CO)O[C@@]3(C(=O)N(C)c4c(Br)cc(C)cc43)[C@@H]2C)cc1`, the composite z-score [1] is reported as 0.536, the composite z-score [2] is reported as 1.88 and the composite z-score [3] is reported as 0.336. For the same compound, the composite z-score [4] was 1.04, the composite z-score [5] was 0.284 and the composite z-score [6] was 2.51. For the same compound, the composite z-score [7] was 1.41, the z-score [8] was -1.39 (inactive) and the composite z-score [9] was 1.12. For the same compound, the composite z-score [10] was 0.104, the composite z-score [11] was 1.54 and the z-score [12] was -0.749 (inactive). The z-score [13] was -0.108 (inactive), the z-score [14] was -0.385 (inactive) and the composite z-score [15] was 3.42. The z-score [16] was -0.2 (inactive), the composite z-score [17] was 0.412 and the composite z-score [18] was 2.05. The composite z-score [19] was 0.498 and the composite z-score [20] was 0.459.
`C=CCC(OC(C)=O)[C@@H]1[C@@H](N(Cc2cccc3ccccc23)C(=O)c2ccc(C)cc2)c2cc(OCCCO)ccc2N1C(=O)Cc1ccc2ccccc2c1` (stereo not given in full) gave a composite z-score [1] of 0.151, a composite z-score [2] of -0.124 and a composite z-score [3] of 0.0348. It also gave a composite z-score [4] of 0.021, a composite z-score [5] of -0.0785 and a composite z-score [6] of -0.158. For the same compound, the composite z-score [7] was -0.665, the z-score [8] was -2.29 (inactive) and the composite z-score [9] was 0.0338. The composite z-score [10] was 0.127, the composite z-score [11] was -0.52 and the z-score [12] was -1.8 (inactive). For the same compound, the z-score [13] was -0.825 (inactive), the z-score [14] was -0.614 (inactive) and the composite z-score [15] was 0.318. For the same compound, the z-score [16] was 1.17 (inactive), the composite z-score [17] was -0.113 and the composite z-score [18] was -0.206. It also gave a composite z-score [19] of 0.141 and a composite z-score [20] of -0.184.
In the case of `C=CCOC(=O)[C@H]1[C@@H]2C(=O)O[C@@H](c3ccccc3)[C@@H](c3ccccc3)N2[C@@H](c2ccc(OCCOC(=O)[C@H]3C[C@H]4C(=O)NCC(=O)N4[C@H]3c3cccc(OCCO)c3)cc2)[C@]12C(=O)Nc1ccc(I)cc12`, the composite z-score [1] is reported as -0.365, the composite z-score [2] is reported as 0.469 and the composite z-score [3] is reported as -0.045. It also gave a composite z-score [4] of 0.589, a composite z-score [5] of 0.81 and a composite z-score [6] of 0.388. For the same compound, the composite z-score [7] was 1.3, the z-score [8] was -0.18 (inactive) and the composite z-score [9] was 0.557. The composite z-score [10] was 0.28, the composite z-score [11] was 1.54 and the z-score [12] was 1.29 (inactive). The z-score [13] was 0.682 (inactive), the z-score [14] was 3.48 (inactive) and the composite z-score [15] was 2.78. The z-score [16] was 0.0763 (inactive), the composite z-score [17] was -0.172 and the composite z-score [18] was 1.69. The composite z-score [19] was 1.06 and the composite z-score [20] was 0.0389.
